Hits are enriched below; roughly 21% of the tested compounds scored in any of these assays.
Pf growth 48h: P. falciparum growth inhibition at 48 hours (one generation); P. falciparum luciferase growth in erythrocytes, 48 h; AID 504832; Potency, µM (top dose mostly 28.7 µM), without a hit: at the top dose activity change, negative = inhibition, hits mostly inhibitors; hit rate 5.9% among 310,000; further: potency means the concentration at half of the fitted maximal effect; on the % scale 0 is the no-effect control and ±100 the full control effect
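Erythrocytes infected with P. falciparum carrying an integrated firefly luciferase reporter (2% hematocrit, 0.1% parasitemia final) were exposed to compounds in RPMI 1640 with 0.5% Albumax at 37 C, 5% CO2. Growth inhibition was scored as reduced luminescence.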
NS1 inh: inhibitors of influenza NS1 protein function. Potency, µM (titrated, usually from 46.1 µM), for the others: at the top dose activity, positive = more growth. hit rate 0.4% among 270,000. AID 2326; calls by dose curve; further: potency means the concentration at half of the fitted maximal effect; actives are rising curves; nearly all actives have a fitted effect of over 50% in size
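In this qHTS, NS1 from influenza A is expressed in budding yeast, where it slows growth. Cells are switched from glucose to 2% galactose medium (pH 6.0, -URA), treated with compound, and growth recovery is read at OD600.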
FBPA Giardia inh: blocks Giardia fructose-bisphosphate aldolase activity; Potency, µM (doses to about 59.6 µM), for the others: top-dose activity, negative = inhibition, actives largely listed as inhibitors; hit rate 0.71% among 290,000; A8B2U2; purified Giardia FBPA; further: potency means the concentration at half of the fitted maximal effect; on the % scale 0 is the no-effect control and ±100 the full control effect; nearly all actives have a fitted effect of over 55% in size
Target sequence (A8B2U2 whole entry, looked up): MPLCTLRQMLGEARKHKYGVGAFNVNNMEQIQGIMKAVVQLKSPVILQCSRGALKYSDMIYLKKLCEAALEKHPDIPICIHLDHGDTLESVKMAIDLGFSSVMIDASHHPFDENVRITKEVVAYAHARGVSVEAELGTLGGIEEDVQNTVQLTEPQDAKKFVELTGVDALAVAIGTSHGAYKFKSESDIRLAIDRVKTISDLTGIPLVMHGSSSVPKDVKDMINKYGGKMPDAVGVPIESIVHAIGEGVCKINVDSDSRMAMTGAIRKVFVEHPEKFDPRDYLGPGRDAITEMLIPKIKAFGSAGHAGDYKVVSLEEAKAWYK
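Giardia FBPA (40 nM reagent) was preincubated 10 min at RT with compound (up to 57.5 uM final), then substrate plus GAPDH/TPI/NAD/arsenate coupling system with diaphorase/resazurin was added; resorufin fluorescence (525/598 nm) was read after 20 min.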
Shiga inhibitor: inhibitors of Shiga toxin in Vero cells | Vero cells, Shiga toxin protein synthesis inhibition reporter | inhibition, % at 38.7 µM | hit rate 9.2% among 290,000 | AID 2315; in the data active means inhibition mostly above about 28%, no sharp cut-off; inactive means mostly below about 43%; further: 0% is about no effect
Pf growth 96h: inhibits malaria parasite growth, 96 h; hit rate 6.9% among 320,000; P. falciparum luciferase reporter growth, 96 h; Potency, µM (series often up to 28.7 µM), for the others: top-dose activity change, negative = inhibition, most hits filed as inhibitors; further: potency means the concentration at half of the fitted maximal effect; on the % scale 0 is the no-effect control and ±100 the full control effect
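Erythrocytes infected with luciferase-expressing P. falciparum were dispensed at 2% hematocrit and 0.05% parasitemia (final), then incubated with compounds 96 hours at 37 C in 5% CO2. Luminescence after detection reagent addition reported growth.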
CHX counter: counter-screen hit for Shiga toxin inhibitors, cycloheximide; cell reporter, cycloheximide protein synthesis inhibition counterscreen; max response, %; hit rate 12% among 300,000; AID 2314; in the data active means max response mostly above about 13%, no sharp cut-off; inactive means mostly below about 14%; further: read at 38.3 µM for the half of the compounds with a filed dose; 0% is about no effect
Active calls of the source: *; [ ] = dose if it differs, or a comment. Unless noted, the call rests on the fitted dose curve; in most records, active means well fitted curve in the direction sought with a large enough effect; inconclusive means small, poorly fitted or top-dose-only effect, or another doubt; inactive means no such curve, though single readings can be large; an effect the other way counts as inactive or inconclusive.

How did Cc1cccc(C(=O)N2CCc3cc(-c4nc(NC(=O)CN5CCCC5)sc4C)ccc32)c1 do in these assays?
Pf growth 48h: inconclusive; NS1 inh: 7.1%; Shiga inhibitor: 1.9; Pf growth 96h: 16.7%; CHX counter: 1.0

How did O=C(CN1CCc2ccccc2C1)c1cccs1 do in these assays?
Pf growth 48h: inconclusive; NS1 inh: -7.7%; FBPA Giardia inh: -26.2%; Shiga inhibitor: 81.6*; CHX counter: 48.7*

What do the screens show for `COc1cccc(N2CN(CCc3ccccc3)CNC2=S)c1`?
Pf growth 48h: inconclusive; NS1 inh: 0.2%; FBPA Giardia inh: -0.8%; Shiga inhibitor: -3.6; Pf growth 96h: inconclusive; CHX counter: 1.3

Results for Cc1ncc([N+](=O)[O-])n1Cc1ccc(Br)cc1 ?
Pf growth 48h: 7.0%; NS1 inh: -2.0%; FBPA Giardia inh: 5.0%; Shiga inhibitor: -8.9; Pf growth 96h: -14.8%[5.75 µM]; CHX counter: 5.9

What do the screens show for `Cc1cc(Br)cc(C)c1OCC(=O)NNC(=O)c1cccs1`?
Pf growth 48h: -9.5%; NS1 inh: -18.4%; FBPA Giardia inh: 4.7%; Shiga inhibitor: -13.5; Pf growth 96h: 11.7µM*; CHX counter: -3.3

How did CC(C(=O)Nc1ccc2c(c1)OCO2)c1ccc([N+](=O)[O-])cc1 (configuration not stated) do in these assays?
Pf growth 48h: 2.33µM*; NS1 inh: 16.6%; FBPA Giardia inh: 16.3%; Shiga inhibitor: 2.8; Pf growth 96h: inconclusive; CHX counter: 1.0

How did CS(=O)Cc1cc(Sc2ccccc2)nc(-c2ccncc2)n1 (configuration not stated) do in these assays?
Pf growth 48h: -0.1%; FBPA Giardia inh: 4.2%; Shiga inhibitor: -3.3; Pf growth 96h: inconclusive; CHX counter: -2.1

How did CC(C)n1nnnc1SCC(=O)Nc1ccccc1F do in these assays?
Pf growth 48h: 7.0%; NS1 inh: 0.7%; FBPA Giardia inh: 4.0%; Shiga inhibitor: -4.6; Pf growth 96h: inconclusive; CHX counter: -0.4

Results for O=C(O)c1csc(-c2cccs2)n1 ?
Pf growth 48h: 29.9%; FBPA Giardia inh: -6.7%; Shiga inhibitor: 6.0; Pf growth 96h: -10.5%; CHX counter: -2.5

How did CSc1ccccc1NC(=O)COc1ccc(S(=O)(=O)N2CCCC2)cc1 do in these assays?
Pf growth 48h: 13.1µM*; NS1 inh: -5.5%; FBPA Giardia inh: 20.0%; Shiga inhibitor: 1.0; Pf growth 96h: inconclusive; CHX counter: -0.8

How did Cc1noc(C)c1CSc1ccccc1C(=O)N(C)CC(=O)Nc1cccc(F)c1 do in these assays?
Pf growth 48h: -8.6%; Pf growth 96h: -24.7%

Results for CCOC(=O)C1=C(O)/C(=C/c2ccccn2)SC1=Nc1ccc(Cl)cc1 ?
Pf growth 48h: 9.28µM*; NS1 inh: 6.3%; FBPA Giardia inh: -2.2%; Shiga inhibitor: -10.6; Pf growth 96h: 14.8%; CHX counter: -0.8

What do the screens show for `CC(=O)Nc1cccc(NC(=O)CSc2ccc(-c3cccnc3)nn2)c1`?
Pf growth 48h: inconclusive; FBPA Giardia inh: 14.0%; Shiga inhibitor: -3.9; Pf growth 96h: -29.4%; CHX counter: 6.3

How did CSC1=NSC2=NC(=O)/C(=C/c3coc4ccccc4c3=O)C(=N)N12 do in these assays?
Pf growth 48h: 3.3%; NS1 inh: -12.0%; FBPA Giardia inh: -8.1%; Shiga inhibitor: 47.5*; Pf growth 96h: 21.8%; CHX counter: 17.4

Results for COc1ccc(NC(=S)NC(=O)/C=C/c2cccs2)cc1 ?
Pf growth 48h: -8.2%; FBPA Giardia inh: 0.3%; Shiga inhibitor: 22.3; Pf growth 96h: -5.9%; CHX counter: 13.8

How did Cc1ccc(C(=O)O/N=C/c2c(N3CCOCC3)n(C)c3ccccc23)cc1 do in these assays?
Pf growth 48h: inconclusive; NS1 inh: -141.8%; FBPA Giardia inh: 4.0%; Shiga inhibitor: -7.5; Pf growth 96h: 3.29µM*; CHX counter: -3.5

How did CN(C)CCCO[C@H]1[C@@H]2OC(C)(C)O[C@@H]2O[C@@H]1[C@H](O)CO do in these assays?
FBPA Giardia inh: 3.8%[21.7 µM]

What do the screens show for `CCCCCn1c2nc3ccccc3nc2c2c(=O)n(CC(C)C)cnc21`?
NS1 inh: 6.1%; FBPA Giardia inh: -0.1%; Shiga inhibitor: -20.0; Pf growth 96h: 2.94µM*; CHX counter: -4.4

What do the screens show for `COc1ccc(-n2ncc3c(NCC(C)C)ncnc32)cc1`?
Pf growth 48h: 108.5%; NS1 inh: -10.8%; FBPA Giardia inh: 2.8%; Shiga inhibitor: 18.9; Pf growth 96h: 25.5%; CHX counter: 14.7

How did COc1cccc(-n2nc(C(=O)NCC3CCCO3)c3ccccc3c2=O)c1 (configuration not stated) do in these assays?
Pf growth 48h: -16.1%; NS1 inh: -5.1%; FBPA Giardia inh: 5.8%; Shiga inhibitor: -2.3; Pf growth 96h: 3.7µM*; CHX counter: 1.3

What do the screens show for `Cc1cc(C(=O)Nc2ccc(Br)cc2)cs1`?
Pf growth 48h: 204.8%; NS1 inh: 2.9%; Shiga inhibitor: 83.5*; Pf growth 96h: inconclusive; CHX counter: 46.9*

What do the screens show for `CC(=O)N1CCC2(CC1)CCN(C(=O)Nc1cccc(C#N)c1)CC2`?
FBPA Giardia inh: 0.2%

What do the screens show for `Oc1ccc(-c2nc3ccccc3s2)cc1`?
Pf growth 48h: 184.7%; NS1 inh: -39.8%; FBPA Giardia inh: 4.3%; Shiga inhibitor: 32.2; Pf growth 96h: 1.9%; CHX counter: 32.0*

Results for CCCn1c(N2CCN(Cc3ccc(Cl)cc3)CC2)nc2ccccc21 ?
Pf growth 48h: inconclusive; NS1 inh: -35.8%; FBPA Giardia inh: -22.4%; Shiga inhibitor: 20.2; Pf growth 96h: 29.1%; CHX counter: 5.9

What do the screens show for `Cc1ccc(NC(=S)Nc2ccc(F)cc2)c(C)c1`?
Pf growth 48h: -9.9%; FBPA Giardia inh: 0.3%; Shiga inhibitor: 19.2; Pf growth 96h: 122.7%; CHX counter: 9.7

What do the screens show for `Cc1ccc2sc(NNC(=O)C3COc4ccccc4O3)nc2c1C` (configuration not stated)?
Pf growth 48h: 16.3%; NS1 inh: -51.3%; FBPA Giardia inh: 10.1%; Shiga inhibitor: -8.1; Pf growth 96h: -9.4%; CHX counter: -1.7

Results for COc1ccc(C(=O)Nc2nc3ccc(S(C)(=O)=O)cc3s2)cc1OC ?
Pf growth 48h: 15.1%; FBPA Giardia inh: 2.7%; Shiga inhibitor: -4.4; Pf growth 96h: 5.86µM*; CHX counter: -3.3

Assay outcomes as filed in PubChem BioAssay.
